SMILES strings stand for the structures. Calls of active or inactive are those of the source. Unless noted, the rule behind the calls is not given here.

Experiment [1] in a line: resazurin metabolic signal in HepG2 cells – cell-based, resazurin fluorescence, 24 h, PK04 Diversity Set, profiling panel (AID 1172). Note: test concentration not given here. The settings on record: HepG2 viability, higher = more signal.
The nature of experiment [2]: budding yeast growth changes without added modifier – OD600, strain BY4716, 24 h, basal condition, primary screen (AID 1173). The note with it: S. cerevisiae BY4716 growth, OD600, 24 h; higher = more signal, called active from +8 up or from −8 down.
A short description of experiment [3]: viability profiling in MM1S myeloma cells – cell-based, resazurin fluorescence, basal, 24 h, PK04 Diversity Set, profiling panel (AID 1174).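 Note: MM1S multiple myeloma cell line; test concentration not given here.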 The settings on record: higher = more signal, called active from +8 up or from −8 down. A general note: Alamar Blue is a resazurin reagent that responds to reducing activity.
For experiment [4], the target named is Dihydroorotate dehydrogenase (quinone), mitochondrial (Plasmodium falciparum (isolate 3D7)) (UniProt Q08210). Briefly: inhibition of P. falciparum DHODH – biochemical, C-terminal His tag, absorbance 600 nm, primary screen (AID 1175).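 Note: recombinant parasite enzyme with a five histidine tag at its C terminus; test concentration not given here.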 The note with it: PfDHODH enzyme, DCIP absorbance 600 nm; higher = more signal, called active from +8 up or from −8 down.
Sequence of Dihydroorotate dehydrogenase (quinone), mitochondrial (Plasmodium falciparum (isolate 3D7)) (Q08210 whole entry, looked up): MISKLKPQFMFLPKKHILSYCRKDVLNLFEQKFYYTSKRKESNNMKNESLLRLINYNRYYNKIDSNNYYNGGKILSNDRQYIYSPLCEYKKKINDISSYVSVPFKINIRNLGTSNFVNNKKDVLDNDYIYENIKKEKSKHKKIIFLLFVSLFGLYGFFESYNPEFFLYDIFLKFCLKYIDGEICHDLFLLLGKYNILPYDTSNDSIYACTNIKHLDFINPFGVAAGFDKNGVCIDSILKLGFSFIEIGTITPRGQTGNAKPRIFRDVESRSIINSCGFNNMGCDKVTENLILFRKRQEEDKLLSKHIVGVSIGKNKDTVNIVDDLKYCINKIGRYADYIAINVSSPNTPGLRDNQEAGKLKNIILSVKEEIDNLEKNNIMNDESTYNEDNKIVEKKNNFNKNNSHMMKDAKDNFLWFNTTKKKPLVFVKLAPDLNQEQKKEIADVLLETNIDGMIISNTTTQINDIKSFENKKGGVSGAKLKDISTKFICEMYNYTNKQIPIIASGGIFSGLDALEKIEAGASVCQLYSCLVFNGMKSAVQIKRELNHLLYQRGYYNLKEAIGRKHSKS
A short description of experiment [5]: inhibition of PAO1 biofilm formation – strain PAO1, LB-PBS medium, absorbance 600 nm, primary screen (AID 1176). Note: test concentration not given here. The note with it: P. aeruginosa PAO1 growth/biofilm, A600, 12 h; higher = more signal.
A short description of experiment [6]: growth modulation of vineyard yeast isolate – strain RM11-1a, OD600, basal, 24 h, primary screen (AID 1177).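 Note: cultures grown under basal conditions with no added stressor; test concentration not given here.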 The note with it: S. cerevisiae RM11-1a growth, OD600, 24 h; higher = more signal, called active from +8 up or from −8 down.
The nature of experiment [7]: growth of efflux-deficient E. coli DRC39 – strain DRC39, OD650, 24 h, E. coli filamentation inducers, primary screen (AID 1178).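 Note: growth measured as culture turbidity by optical density at 650 nm; test concentration not given here.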 The note with it: E. coli DRC39 acrAB, higher = more signal, called active from +8 up or from −8 down.
A short description of experiment [8]: growth of efflux-deficient E. coli DRC39 – strain DRC39, OD650, 48 h, E. coli filamentation inducers, primary screen (AID 1179).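 Note: screen aims at cell division blockers that make cells filament.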 The settings on record: E. coli DRC39 delta-acrAB growth, higher = more signal, called active from +8 up or from −8 down.
The nature of experiment [9]: viability profiling in RPMI8226 myeloma cells – cell-based, resazurin fluorescence, basal, 24 h, PK04 Diversity Set, profiling panel (AID 1180).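 Note: RPMI8826 multiple myeloma cell line at 5000 cells per well; test concentration not given here.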 The settings on record: higher = more signal.
The target in experiment [10] is E3 ubiquitin-protein ligase XIAP (Homo sapiens) (UniProt P98170). Briefly: small molecules binding XIAP protein – biophysical, small-molecule microarray, fluorescence 635 nm, primary screen (AID 1181).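 Note: score merges 667 nm emission and signal to noise over triplicate slides.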 The settings on record: higher = more signal.
Sequence of E3 ubiquitin-protein ligase XIAP (Homo sapiens) (P98170 whole entry, looked up): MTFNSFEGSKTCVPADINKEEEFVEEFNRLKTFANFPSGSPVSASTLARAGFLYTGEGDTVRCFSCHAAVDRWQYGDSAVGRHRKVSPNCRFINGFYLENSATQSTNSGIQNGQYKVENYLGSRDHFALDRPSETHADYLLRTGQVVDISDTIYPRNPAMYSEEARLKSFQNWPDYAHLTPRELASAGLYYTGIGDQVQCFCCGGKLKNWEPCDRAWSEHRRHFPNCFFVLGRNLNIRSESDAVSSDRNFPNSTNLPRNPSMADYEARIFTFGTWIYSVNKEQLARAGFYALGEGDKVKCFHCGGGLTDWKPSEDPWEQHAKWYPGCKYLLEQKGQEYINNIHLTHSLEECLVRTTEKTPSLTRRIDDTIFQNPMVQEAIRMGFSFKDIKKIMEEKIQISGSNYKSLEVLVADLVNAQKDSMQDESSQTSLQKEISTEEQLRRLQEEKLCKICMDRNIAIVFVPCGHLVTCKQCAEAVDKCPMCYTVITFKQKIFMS

Turning to `COc1ccc(C(O)C2C=CC3C(=O)N(Cc4ccccc4)C(=O)C3N2n2cnnc2)c2ccccc12` (stereo not given), the z-score in experiment [1] was -1.05; in experiment [2] it was 0.373 (inactive); in [3], -1.47 (inactive); in experiment [5], -0.722 (inactive); in experiment [6], -0.975 (inactive); in [7], -0.597 (inactive). Also, the z-score in experiment [8] is -0.706 (inactive); in experiment [9] it was -1.06. Besides, the composite z-score was -0.609 (inactive) in experiment [4] and 0.176 in experiment [10].

As for `C[C@]1(C(=O)NCCN2CCOCC2)c2ccccc2C(=O)N(Cc2ccc(OC(F)(F)F)cc2)[C@H]1c1ccc(CO)cc1`, the z-score in experiment [1] was 0.209; in experiment [2], -0.427 (inactive); in experiment [3] it was -0.191 (inactive); in experiment [5], 0.0435 (inactive); in experiment [6], -0.393 (inactive); in [7], 0.815 (inactive). Moreover, the z-score in experiment [8] was 0.121 (inactive); in [9], 0.206. Besides, the composite z-score in experiment [4] was -0.277 (inactive); in [10] it was -0.0663.

Take `NC(=O)NCC#Cc1ccc2c(c1)[C@]1(C(=O)N2)[C@H](C(=O)Nc2nc3ccccc3s2)[C@H]2C(=O)O[C@H](c3ccccc3)[C@H](c3ccccc3)N2[C@@H]1c1ccc(O)cc1`: the z-score is 0.493 in [1]; 3.37 (inactive) in [2]; 0.917 (inactive) in experiment [3]; 2.87 (inactive) in [5]; 5.05 (inactive) in [6]; 0.296 (inactive) in [7]. For the same molecule, the results for the z-score in [8] and in experiment [9] were 0.321 (inactive) and -0.253, respectively. Also, the composite z-score in [4] was 0.9 (inactive); in experiment [10] it was -0.0337.

`CCOC(=O)[C@H]1C/C=C/C[C@H](C(=O)OCC)C(=O)O[C@H]2[C@@H](OC)O[C@H](CO)[C@@H](OC(=O)Nc3ccc(OC)cc3)[C@@H]2OC1=O`: the z-score is -1.45 in [1]; -0.0211 (inactive) in [2]; -2.07 (inactive) in experiment [3]; 0.979 (inactive) in experiment [5]; 0.864 (inactive) in experiment [6]; 0.391 (inactive) in [7]. Besides, the z-score in experiment [8] was 1.25 (inactive); in experiment [9] it was -1.08. The composite z-score in experiment [4] is 0.214 (inactive); in experiment [10] it was 0.191.

Take `O=C(O)[C@]1(Cc2ccccc2)N=C(c2ccc(OCCCO)cc2)O[C@@H]1c1ccccc1`: the z-score was 0.424 in experiment [1]; -1.13 (inactive) in [2]; 0.723 (inactive) in experiment [3]; -0.912 (inactive) in experiment [5]; -0.002 (inactive) in [6]; 0.0717 (inactive) in [7]. In addition, the z-score in experiment [8] was 1.01 (inactive); in experiment [9], 1.09. The composite z-score is 0.84 (inactive) in experiment [4] and -0.258 in [10].

In the case of `C=CCOC(=O)[C@H]1[C@@H]2C(=O)O[C@@H](c3ccccc3)[C@@H](c3ccccc3)N2[C@@H](c2ccc(OCCOC(=O)[C@H]3C[C@H]4C(=O)N[C@@H](Cc5ccccc5)C(=O)N4[C@H]3c3ccc(O)cc3)cc2)[C@]12C(=O)Nc1ccc(I)cc12`, the z-score in [1] is -0.16; in experiment [2], 1.82 (inactive); in [3] it was -0.417 (inactive); in experiment [5], 4.1 (inactive); in experiment [6] it was 1.66 (inactive); in [7], -0.359 (inactive). Also, the z-score in experiment [8] was -0.293 (inactive); in experiment [9], 0.194. Also, the values for the composite z-score in experiment [4] and in experiment [10] were -1.16 (inactive) and 0.0981, respectively.

Regarding `CN1C(=O)C2C=CC(C(O)C3CCCCC3)N(N3CCCCC3)C2C1=O` (stereo not given), the z-score was -0.435 in experiment [1]; 0.369 (inactive) in [2]; -0.752 (inactive) in experiment [3]; 0.158 (inactive) in [5]; 1.51 (inactive) in experiment [6]; -0.501 (inactive) in experiment [7]. Also, the values for the z-score in experiment [8] and in [9] were -0.406 (inactive) and -0.487, respectively. The composite z-score in experiment [4] is 0.419 (inactive); in experiment [10] it was -0.0548.

Regarding `CCCN1C(=O)[C@]2(Cc3ccccc3)N=C(c3ccc(OCCCO)cc3)O[C@@H]2c2ccccc21`, the z-score is 0.734 in experiment [1]; -1.94 (inactive) in experiment [2]; -0.753 (inactive) in experiment [3]; -0.0963 (inactive) in [5]; 0.931 (inactive) in experiment [6]; 0.94 (inactive) in [7]. Moreover, the z-score in experiment [8] was 0.718 (inactive); in [9], -1.13. Also, the composite z-score in experiment [4] was -0.42 (inactive); in experiment [10] it was 0.108.

`CC(C)C[C@@H]1NC(=O)[C@H]2C[C@@H](C(=O)NCCCCCC[N+](C)(C)C)[C@@H](c3cccc(OCCO)c3)N2C1=O`: the z-score in experiment [1] is 1.15; in [2], -0.703 (inactive); in [3] it was 0.288 (inactive); in experiment [5] it was -0.819 (inactive); in experiment [6], -0.215 (inactive); in experiment [7] it was 0.481 (inactive). For the same molecule, the z-score was 0.442 (inactive) in experiment [8] and 0.571 in experiment [9]. Also, the composite z-score in experiment [4] is -1.16 (inactive); in [10], -0.188.

Consider `COc1ccc([Si](C)(C)[C@@H]2[C@@H](CCO)O[C@]3(C(=O)N(Cc4cccc(N5C(=O)c6ccccc6Oc6ccccc65)c4)c4ccccc43)[C@H]2C)cc1`, for which the z-score is -1.11 in experiment [1]; 1.02 (inactive) in experiment [2]; -4.32 (inactive) in experiment [3]; 1.64 (inactive) in [5]; 5.08 (inactive) in experiment [6]; 1.89 (inactive) in [7]. Further, the z-score is 1.48 (inactive) in experiment [8] and -2.95 in [9]. The results for the composite z-score in experiment [4] and in experiment [10] were 0.786 (inactive) and -0.177, respectively.

Regarding `C=C(CCCC)C(=O)CC[C@@H](OC(=O)c1cccnc1)c1ccccc1OCCO`, the z-score is 0.0748 in [1]; -3.02 (inactive) in experiment [2]; -1.22 (inactive) in experiment [3]; -0.153 (inactive) in [5]; 0.231 (inactive) in experiment [6]; 0.604 (inactive) in experiment [7]. For the same molecule, the z-score in [8] was 0.448 (inactive); in [9], -2.39. For the same molecule, the composite z-score was -2.63 (inactive) in experiment [4] and 0.0325 in experiment [10].

As for `O=C1OCC=C[C@H]2OC34C=CCN(Cn5nnc6ccccc65)C(=O)[C@H]3N(CCCCCCO)C(=O)[C@@H]4[C@@H]12` (stereo not given in full), the z-score was -0.214 in experiment [1]; -0.344 (inactive) in experiment [2]; 0.0473 (inactive) in experiment [3]; 0.481 (inactive) in experiment [5]; -0.91 (inactive) in [6]; 0.239 (inactive) in experiment [7]. The z-score is 0.163 (inactive) in experiment [8] and -0.134 in experiment [9]. In addition, the composite z-score in experiment [4] is -1.32 (inactive); in experiment [10], 0.233.

(Values after PubChem BioAssay.)
